JMJD2A Tudor: qHTS Assay for Inhibitors of JMJD2A-Tudor Domain; hit rate 4.4% among 390,000; Lysine-specific demethylase 4A (Homo sapiens), O75164; Potency, µM (titrated, usually from 114 µM), usual class: inhibitors; AlphaScreen JMJD2A-Tudor / H3K4me3 peptide binding; further: nearly all actives have a fitted effect of over 50% in size
BAZ2B inh: qHTS Assay for Inhibitors of BAZ2B | Bromodomain adjacent to zinc finger domain protein 2B (Homo sapiens), Q9UIF8 | AlphaScreen BAZ2B-H3K14Ac peptide displacement | Potency, µM (highest dose often 114 µM), actives largely listed as inhibitors | hit rate 4.4% among 360,000 | AID 504333, 2011; further: nearly all actives have a fitted effect of over 60% in size
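Compounds, titrated to a top concentration of 110 uM, were incubated 30 min at room temperature with preformed BAZ2B/acetyl-K14 H3 peptide complex (50 nM each). Proximity signal was measured by AlphaScreen after 20 min with beads.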
HP1b chromo inh: HTS for Inhibitors of HP1-beta Chromodomain Interactions with Methylated Histone Tails; Potency, µM (highest dose often 114 µM), hits mostly inhibitors; Chromobox protein homolog 1 (Homo sapiens), P83916; hit rate 0.56% among 390,000; AlphaScreen HP1-beta / biotin-H3K9me3 peptide binding; further: nearly all actives have a fitted effect of over 70% in size
Target sequence (P83916 whole entry, looked up): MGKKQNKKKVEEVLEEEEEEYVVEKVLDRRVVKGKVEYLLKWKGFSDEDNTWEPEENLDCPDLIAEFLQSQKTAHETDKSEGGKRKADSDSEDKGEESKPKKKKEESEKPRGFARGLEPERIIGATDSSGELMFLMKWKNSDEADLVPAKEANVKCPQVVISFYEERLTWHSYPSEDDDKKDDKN
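AlphaScreen: HP1-beta (50 nM) preformed 30 min with biotin-H3(1-18)K9me3 peptide (50 nM) in PBS pH 7.4, 0.01% Tween-20. Compound added for 30 min at RT, then streptavidin donor/nickel chelate acceptor beads (10 ug/mL) for 30 min.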
G9a block: qHTS Assay for Inhibitors of Histone Lysine Methyltransferase G9a; G9a H3K9 monomethylation, AlphaScreen, 2 h; Potency, µM (highest dose often 102 µM), hits mostly inhibitors; hit rate 8.8% among 350,000; further: nearly all actives have a fitted effect of over 75% in size
Target sequence (Q96KQ7 913-1193 limits assumed): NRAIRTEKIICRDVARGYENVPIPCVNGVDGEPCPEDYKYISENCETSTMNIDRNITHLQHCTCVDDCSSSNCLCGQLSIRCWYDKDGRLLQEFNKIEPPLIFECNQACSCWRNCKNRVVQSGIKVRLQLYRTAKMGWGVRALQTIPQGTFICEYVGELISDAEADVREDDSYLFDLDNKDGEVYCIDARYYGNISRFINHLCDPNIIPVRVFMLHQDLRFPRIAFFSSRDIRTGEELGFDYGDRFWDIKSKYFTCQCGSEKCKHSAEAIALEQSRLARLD
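Compounds were preincubated with 20 nM G9a for 15 min, after which biotinylated H3K9 peptide (500 nM) and SAM (20 uM) started a 2 h room-temperature reaction. Monomethylated product was quantified by antibody-based AlphaScreen chemiluminescence.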
Six1-Eya2 blk: qHTS Assay for Inhibitors of the Six1/Eya2 Interaction; Homeobox protein SIX1 (Homo sapiens) + Protein phosphatase EYA2 (Homo sapiens), …; AlphaScreen GST-Six1/His-Eya2 binding, biochemical; active compounds read low; activity change, % (concentration not given with the values); hit rate 0.56% among 360,000; AID 651725, 2012; in the data active means activity change below about -65%; inconclusive means mostly about -30% to -63%
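Compounds are tested against tagged Six1 and Eya2 proteins bridged by glutathione donor and nickel acceptor beads; after a one-hour incubation at 37 °C without light, AlphaScreen emission is recorded.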
CtBP-E1A inh: qHTS Assay for Inhibitors of the CtBP/E1A Interaction; CtBP / adenovirus E1A interaction (AlphaScreen); AlphaScreen GST-E1A/His-CtBP binding, 1536-well; active compounds read low; activity change, % (test concentration not listed); hit rate 0.49% among 340,000; AID 651724, 2012; in the data active means activity change below about -65%; inconclusive means mostly about -30% to -63%
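In 5 uL wells, 23 nL compound meets equimolar GST-E1A and His-CtBP (5X stock 125 nM each) for 2 h, 37 °C. Beads (5X, 50 ug/mL) then 1 h, 37 °C, dark.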
Hits are given with their value; – = inactive; ? = inconclusive; · = no result given; [ ] = another dose, or the depositor's remark. Sampled rows, rich in hits. Any-hit rate of the full collection: about 10%. Unless noted, the call rests on the fitted dose curve; in most records, active means well fitted inhibition curve with a large enough effect; inconclusive means small, poorly fitted or top-dose-only effect; inactive means no such curve, though single readings can be large or run the other way.

SMILES | JMJD2A Tudor | BAZ2B inh | HP1b chromo inh | G9a block | Six1-Eya2 blk | CtBP-E1A inh
COc1ccc(N2CCN(C(=O)c3cccc(NC(=O)c4nsc5ccccc45)c3)CC2)cc1 | ? | 7.9µM | ? | 10µM | · | ·
COc1ccc(/C=C2\C(=O)NC(=S)N2C(=O)c2ccc(F)cc2)cc1 | ? | 56µM | – | ? | – | –
COc1ccc(-c2nc3c4cnn(-c5ccccc5F)c4ncn3n2)cc1 | – | – | – | – | · | ·
CCN1C(=O)/C(=C/C=C2\N(CC)c3cc(S(=O)(=O)N(C)C)ccc3N2c2ccccc2)SC1=S | –[11.4 µM] | 8.9µM | – | ? | – | –
CCc1ccc(N(CC)C(=O)Cn2cnc3sc(C)c(S(=O)(=O)N4CCN(c5ncccn5)CC4)c3c2=O)cc1 | – | – | – | – | · | ·
NCCCC[C@@H]1NC(=O)c2cc([N+](=O)[O-])cc(F)c2NCCCC[C@@H](C(N)=O)NC(=O)CNC1=O | – | – | – | – | – | –
CCc1cccc(CC)c1NC(=O)CCS(=O)(=O)c1ccc(Br)s1 | – | – | – | 22.4µM | · | ·
Cc1ccc(C)c(N2CCN(C(=O)Nc3cn(CC(C)C)c(=O)c4ccccc34)CC2)c1 | – | – | – | ? | · | ·
CC(=O)OCCNc1cc(SCc2ccco2)c2nonc2c1[N+](=O)[O-] | 50µM | ? | – | 45µM | – | –
COc1ccc(NC(=O)CSc2nc(-c3ccccc3)nc3c2Cc2c(CO)cnc(C)c2O3)cc1Cl | – | ? | – | – | · | ·
CCCCNC(=O)CSc1nc(-c2ccc(OC)cc2)cc(C(F)(F)F)n1 | – | – | – | – | · | ·
COc1ccc(CCNC(=O)COC(=O)c2ccccc2NCCO)cc1OC | ? | – | – | 50µM | – | –
O=C(c1cccn1-c1nnc(N2CCCCC2)s1)N1CCN(c2ccc(Cl)cc2)CC1 | ? | – | – | – | · | ·
Cc1ccc(-c2nc3nc(C)cc(Nc4ccccc4O)n3n2)cc1 | – | – | – | – | · | ·
Cc1c([S+](=O)([O-])N2CCN([S+](=O)([O-])c3c(F)cccc3F)CC2)sc2ccc(Cl)cc12 | – | · | · | · | · | ·
CCC(C)c1ccc(NC(=S)Nc2ccc(OC)cc2C)cc1 (centres undefined) | – | – | – | 4.5µM | – | –
Brc1ccccc1OCCCCCN1CCOCC1 | 4.5µM | 56µM | ? | 40µM | – | –
CSc1ccc(COC(=O)c2cc([N+](=O)[O-])ccc2N2CCOCC2)cc1 | ? | – | ? | 45µM | – | –
CC(=O)Nc1ccc(NC(=O)c2oc3ccc4c(c3c2C)C(=O)CC(C)(C)O4)cc1 | – | – | – | – | · | ·
O=C(N1CCOCC1)N1CCN(c2nc(-c3ccccc3)cs2)CC1 | – | ? | – | 45µM | – | –
CCCn1cc(S(=O)(=O)c2ccccc2)c(=O)c2cc(F)c(N3CCCC(C)C3)cc21 (centres undefined) | – | – | – | – | · | ·
CC(C)C1C(=O)Nc2ccc(S(=O)(=O)NCCc3ccc(Cl)cc3)cc21 (centres undefined) | – | – | – | – | · | ·
O=C1CNC(=O)N1c1ccc(Cl)cc1 | – | – | – | – | – | –
CN=c1scc(C)n1/N=C/c1cc(Br)c(O)c(OC)c1 | ? | 40µM | – | 7.9µM | – | –
Cc1cc(C(C)(C)C)ccc1OCCN1CCCC1 | 8.9µM | ? | – | 32µM | – | –
SMILES | JMJD2A Tudor | BAZ2B inh | HP1b chromo inh | G9a block | Six1-Eya2 blk | CtBP-E1A inh
Cc1ccc2oc3c(c(=O)c2c1)C(c1cccc(Cl)c1)N(CCCN1CCOCC1)C3=O (centres undefined) | – | – | – | 50µM | – | –
Cc1ccc(/C([O-])=C(/C(=S)NCc2ccccc2)[n+]2ccccc2)cc1[N+](=O)[O-] | – | ? | – | 20µM | – | –
CC1CN(C2=NC(=O)/C(=C3/C(=O)N(Cc4ccc(F)cc4)c4ccccc43)S2)CC(C)O1 (centres undefined) | – | ? | ? | · | – | ·
COCCn1c(C)cc(O)c(C(c2cccc(F)c2)N2CCN(c3ccccc3)CC2)c1=O (centres undefined) | – | – | – | ? | · | ·
CN1c2ccsc2/C(=N/Nc2ccccc2)CS1(=O)=O | 56µM | ? | ? | 25µM | – | –
CCS(=O)(=O)N1CCCC(C(=O)NCCOC)C1 (centres undefined) | – | – | – | – | · | ·
COc1ccc(-n2c(Cc3cccn3C)nnc2SCC(=O)N2CCC(C)CC2)cc1 | – | – | – | ? | – | –
O=[N+]([O-])c1cccc(-c2n[nH]c(=S)n2Cc2ccccc2)c1 | 79.4µM | – | – | 1.78µM | – | –
CC(C)Sc1nc2c(c(=O)[nH]c(=O)n2C)n1CC(O)COc1ccccc1 (centres undefined) | – | – | – | 22.4µM | – | –
CC(C)c1ccc(O)c(NC(=O)c2cncc(Br)c2)c1 | – | – | – | 39.8µM | – | –
CC(C)c1ccc(Nc2nc(N3CCOCC3)nc(N3CCOCC3)n2)cc1 | · | · | · | · | – | –
CCn1c(C)cc(/C=C2/SC(=O)N(C(C)C(=O)OC)C2=O)c1C (centres undefined) | ? | ? | – | ? | ? | –
CCN1CCN(C(C)C(=O)Nc2c(C)n(C)n(-c3ccccc3)c2=O)CC1 (centres undefined) | 7.94µM | 50.1µM | ? | 11.2µM | – | –
CCOc1ccc(S(=O)(=O)n2nc(C)c(S(=O)(=O)N3CCOCC3)c2C)cc1 | – | ? | – | 50µM | – | –
O=C(CSc1nc(-c2ccccc2)nc2c1Cc1ccccc1O2)Nc1ccc(C(=O)O)cc1 | 10µM | 12.6µM | 31.6µM | – | -80.5 | –
Cc1cc(=O)[nH]c(SCC(=O)Nc2nc(-c3ccccc3)cs2)n1 | – | ? | – | 50.1µM | – | –
Cc1c(-n2c(=S)[nH]c3ccccc3c2=O)c(=O)n(-c2ccccc2)n1C | 20µM | – | – | ? | – | –
Cc1cccc(Cc2c(C)nc3nc(SCc4cccc(F)c4)nn3c2C)c1 | – | – | – | – | · | ·
Cc1ccc2nc(N3C(=O)C(O)=C(C(=O)c4cc5ccccc5o4)C3c3cccs3)sc2c1 (centres undefined) | ? | – | – | – | – | –
N#CC(=C(/N)Sc1ccccc1N)/C(C#N)=C(\N)Sc1ccccc1N | · | · | · | 12.6µM | · | ·
CCC(=O)OCCCNc1nc(-c2ccc(Cl)cc2)nc2ccccc12 | – | – | – | – | · | ·
Cc1cccc(C)c1OCc1nnc(SCC(=O)Nc2cccc(C(=O)N3CCOCC3)c2)n1C | ? | – | – | – | – | –
